Inconclusive results are not listed. A number with no mark means an inactive call. The source made the active and inactive calls. Unless noted, calls come from the whole dose curve.

In PubChem BioAssay (Tox21) one finds Potency and activation data, which are given here for ten compounds.

The target in test [1] is Peroxisome proliferator-activated receptor delta (Homo sapiens) (UniProt Q03181). Briefly: qHTS assay to identify small molecule agonists of the peroxisome proliferator-activated receptor delta (PPARd) signaling pathway (AID 743212). Note: % is set by controls: 0 for no effect and ±100 for the full control effect. The essentials:
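Beta-lactamase reporter readout: a ratiometric FRET signal from the LiveBLAzer substrate after 2 h at room temperature. Compound exposure at 37 °C in PPARδ-bla HEK293H cells driven by an upstream activator sequence.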
(In general: Quantitative high-throughput screening tests each substance at several concentrations.)

Test [2] has the same target. Briefly: qHTS assay to identify small molecule antagonists of the peroxisome proliferator-activated receptor delta (PPARd) signaling pathway (AID 743215; active = well fitted inhibition curve with a large enough effect in the signal ratio in the repeat runs, not every such curve was filed as active; the % refers to the signal ratio;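 note: cells stimulated with agonist L165041 at 300 nM final during compound exposure; series mostly up to about 62 µM; % is set by controls: 0 for no effect and ±100 for the full control effect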). Put shortly:
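HEK293H GeneBLAzer PPARd UAS-bla reporter cells; cpd + L165041 300 nM final, 17 h 37 C; LiveBLAzer B/G FRET substrate 2 h RT; fluorescence intensity read-out. Antagonist mode.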

For test [3], the target named is Bile acid receptor (Homo sapiens) (UniProt Q96RI1). Briefly: qHTS assay to identify small molecule antagonists of the farnesoid-X-receptor (FXR) signaling pathway (AID 743217; active = well fitted inhibition curve with a large enough effect in the signal ratio in the repeat runs, not every such curve was filed as active; the % refers to the signal ratio; note: potency is the fitted concentration of half-maximal effect). The essentials:
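Read-out: beta-lactamase FRET fluorescence (LiveBLAzer B/G substrate, 2 h, room temperature) in GeneBLAzer FXR-UAS-bla HEK 293T cells. Compounds were co-dosed with 50 uM chenodeoxycholic acid (final) and incubated 16 h at 37 °C.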

A short description of test [4]: qHTS assay to identify small molecule agonists of the farnesoid-X-receptor (FXR) signaling pathway - cell viability counter screen (AID 743218; active = well fitted curve in the direction sought with a large enough effect in the repeat runs; an effect the other way counts as inactive or inconclusive; note: nearly all actives have a fitted effect of over 45% in size; note: potency is the fitted concentration of half-maximal effect). The essentials:
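Luminescence from CellTiter-Glo, read after 30 min at RT, reports viability of GeneBLAzer FXR-UAS-bla HEK 293T cells treated 16 h with compounds in the wells used for the beta-lactamase reporter.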

The nature of test [5]: qHTS assay to identify small molecule antagonists of the farnesoid-X-receptor (FXR) signaling pathway - cell viability counter screen (AID 743221; active = well fitted cell-killing curve with a large enough effect in the repeat runs, not every such curve was filed as active; note: nearly all actives have a fitted effect of over 50% in size; note: potency is the fitted concentration of half-maximal effect). Put shortly: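 Quantitative HTS of the Tox21 10K library run in parallel with the beta-lactamase reporter read. HEK 293T cells carrying a UAS-driven bla reporter got compound and 50 uM CDCA (final) for 16 h; ATP-based luminescence followed.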

A short description of test [6]: qHTS assay to identify small molecule agonists of the NFkB signaling pathway - cell viability counter screen (AID 1159515). Note: nearly all actives have a fitted effect of over 55% in size. Note: potency is the fitted concentration of half-maximal effect. Put shortly: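 ME-180 NFkB-bla cells, 2,000/well; overnight attach; compound 5 hr, 37 C/5% CO2; LiveBLAzer substrate 1.5 hr RT; then CellTiter-Glo in same wells, 30 min RT, luminescence read.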
Test [7] can be described thus: qHTS assay to identify small molecule agonists of the endoplasmic reticulum stress response signaling pathway (AID 1159516; active = well fitted activation curve with a large enough effect in the signal ratio in the repeat runs, not every such curve was filed as active; the % refers to the signal ratio; note: % is set by controls: 0 for no effect and ±100 for the full control effect). Put shortly: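 HeLa ESRE-bla reporter line; cpd 5 h, 37 C/5% CO2; LiveBLAzer B/G FRET substrate 2 h RT; ex 405, em 460/530 nm.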
Test [8] is described as follows: qHTS assay to identify small molecule agonists of the endoplasmic reticulum stress response signaling pathway - cell viability counter screen (AID 1159517). Note: nearly all actives have a fitted effect of over 50% in size. Note: potency is the fitted concentration of half-maximal effect. The essentials: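 ESRE-bla HeLa cells (1,500/well) were plated overnight at 37 C and exposed to compounds for 5 hr. After the 2 hr beta-lactamase substrate read, CellTiter-Glo went into the same wells, and luminescence was read after 30 min at room temperature.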

Test [9] is described as follows: qHTS assay to identify small molecule agonists of the AP-1 signaling pathway (AID 1159526). Note: % is set by controls: 0 for no effect and ±100 for the full control effect.
Test [10] concerns the target Retinoic acid receptor RXR-alpha (Homo sapiens) (UniProt P19793). Nature of the test: qHTS assay to identify small molecule agonists of the RXR signaling pathway (AID 1159527). Note: % is set by controls: 0 for no effect and ±100 for the full control effect; nearly all actives have a fitted effect of over 35% in size. Put shortly:
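qHTS of the Tox21 10K library in GeneBLAzer RXR-alpha HEK 293T cells carrying a beta-lactamase reporter […]; 16 hr treatment, 9-cis retinoic acid as agonist control, FRET read-out.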

The nature of test [11]: qHTS assay to identify small molecule agonists of the peroxisome proliferator-activated receptor delta (PPARd) signaling pathway - cell viability counter screen (AID 743211; active = well fitted curve in the direction sought with a large enough effect in the repeat runs; an effect the other way counts as inactive or inconclusive; note: nearly all actives have a fitted effect of over 55% in size; note: potency is the fitted concentration of half-maximal effect). The essentials: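 Viability of GeneBLAzer PPARd UAS-bla HEK293H cells was assessed after 17 h compound incubation at 37C, using CellTiter-Glo reagent added after the reporter read and luminescence recorded 30 min later.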

The target of test [12] is Vitamin D3 receptor (Homo sapiens) (UniProt P11473). Nature of the test: qHTS assay to identify small molecule agonists of the vitamin D receptor (VDR) signaling pathway (AID 743222). Note: % is set by controls: 0 for no effect and ±100 for the full control effect. Put shortly: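 Beta-lactamase reporter readout (LiveBLAzer B/G FRET, 2 h RT) in VDR-bla cells after 16 h compound treatment at 37C, 5% CO2; cells pre-incubated 4 h before pin transfer of DMSO solutions.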
Chain of Vitamin D3 receptor (Homo sapiens) (P11473 whole entry, looked up): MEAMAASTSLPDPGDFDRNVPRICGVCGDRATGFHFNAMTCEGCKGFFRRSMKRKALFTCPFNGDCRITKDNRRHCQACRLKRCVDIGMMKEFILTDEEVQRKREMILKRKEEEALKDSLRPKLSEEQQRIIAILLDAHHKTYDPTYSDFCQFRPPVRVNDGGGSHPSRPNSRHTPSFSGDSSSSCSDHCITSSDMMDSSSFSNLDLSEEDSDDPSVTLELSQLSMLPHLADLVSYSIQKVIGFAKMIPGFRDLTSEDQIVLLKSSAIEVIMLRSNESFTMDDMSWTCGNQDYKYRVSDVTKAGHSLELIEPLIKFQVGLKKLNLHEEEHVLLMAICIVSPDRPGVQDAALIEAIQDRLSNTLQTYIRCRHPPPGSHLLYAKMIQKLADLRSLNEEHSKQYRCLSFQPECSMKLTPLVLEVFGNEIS

A short description of test [13]: qHTS assay to identify small molecule agonists of the vitamin D receptor (VDR) signaling pathway - cell viability counter screen (AID 743224; active = well fitted curve in the direction sought with a large enough effect in the repeat runs; an effect the other way counts as inactive or inconclusive; note: nearly all actives have a fitted effect of over 50% in size; note: potency is the fitted concentration of half-maximal effect). The essentials:
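Cytotoxicity counter screen: VDR-bla cells, 16 h compound exposure at 37C, 5% CO2; CellTiter-Glo luminescence, 30 min RT, same wells as bla read.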

The nature of test [14]: qHTS assay to identify small molecule antagonists of the vitamin D receptor (VDR) signaling pathway - cell viability counter screen (AID 743225; active = well fitted curve in the direction sought with a large enough effect in the repeat runs; an effect the other way counts as inactive or inconclusive; note: nearly all actives have a fitted effect of over 50% in size; note: potency is the fitted concentration of half-maximal effect). The essentials: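 Cells (VDR-UAS-bla HEK 293T) are plated, rested 4 h at 37C, dosed with compound and 3 nM final 1-alpha,25-dihydroxy vitamin D3, and incubated 16 h. Viability is taken from CellTiter-Glo luminescence in the reporter wells.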

A short description of test [15]: qHTS assay to identify small molecule antagonists of the peroxisome proliferator-activated receptor delta (PPARd) signaling pathway - cell viability counter screen (AID 743213; active = well fitted curve in the direction sought with a large enough effect in the repeat runs; an effect the other way counts as inactive or inconclusive). The essentials: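 PPARd-bla HEK293H cells (3000/well) got compound plus 300 nM L165041 agonist for 17 h at 37 C. Viability in the same wells came from CellTiter-Glo luminescence after 30 min at room temperature.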

The target in test [16] is Bile acid receptor (Homo sapiens) (UniProt Q96RI1). Nature of the test: qHTS assay to identify small molecule agonists of the farnesoid-X-receptor (FXR) signaling pathway (AID 743220; active = well fitted activation curve with a large enough effect in the signal ratio in the repeat runs, not every such curve was filed as active; the % refers to the signal ratio; note: % is set by controls: 0 for no effect and ±100 for the full control effect). Put shortly:
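FXR-UAS-bla HEK 293T cells carrying a UAS-driven beta-lactamase reporter were plated for 5 h at 37C/5% CO2, then exposed to DMSO-dissolved Tox21 10K compounds for 16 h at 37C. A LiveBLAzer B/G FRET substrate was loaded for 2 h at room temperature before fluorescence reading.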

Test [17] concerns the target Nuclear receptor ROR-gamma (Homo sapiens) (UniProt P51449). Nature of the test: qHTS assay to identify small molecule antagonists of the retinoid-related orphan receptor gamma (ROR-gamma) signaling pathway (AID 1159521; active = well fitted curve in the direction sought with a large enough effect in the repeat runs; an effect the other way counts as inactive or inconclusive; note: nearly all actives have a fitted effect of over 50% in size; note: potency is the fitted concentration of half-maximal effect). The essentials:
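RORγ antagonism is scored from reduced reporter luminescence in Tet-on CHO cells. Induction used 1 uM final doxycycline hyclate for 16 h at 37 C, following a 2 h compound exposure.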

Test [18] in a line: qHTS assay to identify small molecule agonists of the AP-1 signaling pathway - cell viability counter screen (AID 1159525). Note: nearly all actives have a fitted effect of over 55% in size. Note: potency is the fitted concentration of half-maximal effect. Put shortly:
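Intracellular ATP by Cell Titer Glo luminescence (30 min, RT) in the same ME-180 AP-1-bla wells after the 5 h compound exposure at 37 °C. Normalised to tetra n-octyl ammonium bromide and DMSO controls.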

Test [19] has as its target Vitamin D3 receptor (Homo sapiens) (UniProt P11473). Briefly: qHTS assay to identify small molecule antagonists of the vitamin D receptor (VDR) signaling pathway (AID 743223; active = well fitted inhibition curve with a large enough effect in the signal ratio in the repeat runs, not every such curve was filed as active; the % refers to the signal ratio; note: % is set by controls: 0 for no effect and ±100 for the full control effect). The essentials:
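Fluorescence from LiveBLAzer B/G FRET substrate, read after 2 h at room temperature, reflects beta-lactamase reporter activity in VDR-bla cells treated 16 h at 37C with compounds and agonist 1alpha,25-dihydroxyvitamin D3 (3 nM final).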

Chain of Bile acid receptor (Homo sapiens) (Q96RI1 whole entry, looked up): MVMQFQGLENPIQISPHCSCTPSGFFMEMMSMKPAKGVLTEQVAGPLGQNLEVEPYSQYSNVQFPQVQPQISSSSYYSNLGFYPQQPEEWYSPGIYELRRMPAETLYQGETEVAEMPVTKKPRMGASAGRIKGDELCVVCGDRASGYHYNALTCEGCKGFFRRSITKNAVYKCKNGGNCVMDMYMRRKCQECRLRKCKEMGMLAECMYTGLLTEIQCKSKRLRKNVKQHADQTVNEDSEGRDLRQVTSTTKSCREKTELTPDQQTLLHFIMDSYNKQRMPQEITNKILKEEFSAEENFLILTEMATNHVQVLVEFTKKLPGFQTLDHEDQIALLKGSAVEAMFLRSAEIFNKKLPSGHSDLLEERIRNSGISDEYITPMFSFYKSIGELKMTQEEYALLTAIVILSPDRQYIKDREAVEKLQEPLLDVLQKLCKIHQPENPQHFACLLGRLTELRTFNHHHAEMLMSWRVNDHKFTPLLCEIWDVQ
Chain of Peroxisome proliferator-activated receptor delta (Homo sapiens) (Q03181 whole entry, looked up): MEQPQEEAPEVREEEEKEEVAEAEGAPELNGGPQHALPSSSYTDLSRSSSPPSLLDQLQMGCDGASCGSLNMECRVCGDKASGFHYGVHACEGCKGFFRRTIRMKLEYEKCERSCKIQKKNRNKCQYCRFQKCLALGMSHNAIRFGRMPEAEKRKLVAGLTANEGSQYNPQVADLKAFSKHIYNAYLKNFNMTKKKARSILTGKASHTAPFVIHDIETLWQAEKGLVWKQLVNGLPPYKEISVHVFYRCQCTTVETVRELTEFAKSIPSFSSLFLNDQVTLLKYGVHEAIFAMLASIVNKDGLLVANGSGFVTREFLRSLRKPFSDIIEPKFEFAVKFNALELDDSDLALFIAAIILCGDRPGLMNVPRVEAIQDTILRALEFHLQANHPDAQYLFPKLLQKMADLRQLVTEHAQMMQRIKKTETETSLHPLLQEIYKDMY
Chain of Retinoic acid receptor RXR-alpha (Homo sapiens) (P19793 whole entry, looked up): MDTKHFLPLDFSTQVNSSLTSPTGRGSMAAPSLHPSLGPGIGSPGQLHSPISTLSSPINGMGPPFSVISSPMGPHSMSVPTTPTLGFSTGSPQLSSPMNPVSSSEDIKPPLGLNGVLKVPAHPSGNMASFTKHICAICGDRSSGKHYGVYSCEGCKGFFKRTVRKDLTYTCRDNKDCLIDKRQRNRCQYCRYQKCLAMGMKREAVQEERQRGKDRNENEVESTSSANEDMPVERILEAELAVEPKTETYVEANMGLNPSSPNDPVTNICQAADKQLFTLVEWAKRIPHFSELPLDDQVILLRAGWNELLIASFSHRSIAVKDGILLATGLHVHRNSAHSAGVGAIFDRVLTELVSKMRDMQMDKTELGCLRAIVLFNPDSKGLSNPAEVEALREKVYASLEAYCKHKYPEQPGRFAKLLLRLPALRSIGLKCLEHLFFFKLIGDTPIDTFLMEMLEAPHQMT

For `COc1cc2nc(N3CCN(C(=O)c4ccco4)CC3)nc(N)c2cc1OC`, the Potency result in test [1], in test [2], in test [3], in [4], in test [5] and in test [6] was “inactive” in each case. For the same compound, the Potency entry in test [7] and in [8] was “inactive” in each case. The activation was 3.7% [at 15.8 µM] in [9] and -11.7% [at 15.8 µM] in test [10].

`CCCCCCCCCCCCOCCOCCOCCOCCOCCOCCOCCOCCOCCO`: the Potency in [11] was 33.5 µM (active); in test [5], 26.6 µM (active); in test [13] it was 29.8 µM (active); in [14], 10.7 µM (active). The Potency result in test [1], in test [12], in test [6], in test [7] and in test [8] was “inactive” in each case.

As for `COC(=O)Nc1nc2ccc(C(=O)c3ccccc3)cc2[nH]1`, the Potency entry in test [11], in test [1], in [15], in [2], in test [4] and in test [16] was “inactive” in each case. Also, the Potency result in [5], in test [13], in test [14], in test [6], in test [7] and in test [8] was “inactive” in each case. The Potency result in [17] and in test [18] was “inactive” throughout. Moreover, in [3], the Potency was 1.06 µM (active).

For `CN1CCN(Cc2cc(-c3ccc4[nH]c(=O)oc4c3)co2)[C@@H](c2ccc(F)cc2)C1`, the Potency entry in test [1], in [2], in [3], in [16], in test [5] and in test [12] was “inactive” in each case. Also, the Potency result in test [19], in test [6], in test [7], in [8] and in [18] was “inactive” each time. Besides, the Potency in [17] was 26.3 µM (active).

Regarding `Nc1ccc(NCCO)c([N+](=O)[O-])c1`, the Potency entry in test [11], in test [1], in test [15], in [2], in test [4] and in [5] was “inactive” throughout. The Potency result in [13], in test [14], in test [6], in [7], in [8] and in test [18] was “inactive” throughout. Further, the Potency entry in test [9] and in test [10] was “inactive” each time.

With `C[Si](Cl)(c1ccccc1)c1ccccc1`, the Potency entry in [11], in test [1], in test [15], in test [2], in test [3] and in [4] was “inactive” in each case. In addition, the Potency entry in [16], in test [5], in test [12], in [19], in test [14] and in test [6] was “inactive” throughout. Besides, the Potency entry in [7], in test [8], in test [17], in test [18] and in test [10] was “inactive” in each case.

Take `C=CC(=O)Nc1cc2c(Nc3ccc(F)c(Cl)c3)ncnc2cc1OCCCN1CCOCC1`: the Potency result in [1], in [2], in test [16], in test [5], in test [19] and in test [14] was “inactive” throughout. Further, the Potency result in test [7] and in test [17] was “inactive” throughout. Moreover, the values for the Potency in [6] and in test [8] were 15.1 µM (active) and 16.9 µM (active), respectively.

For `[Cu+]`, the Potency entry in test [11], in test [1], in test [15], in [2], in test [4] and in test [5] was “inactive” each time. In addition, the Potency result in [14], in test [6], in test [7], in test [8] and in test [10] was “inactive” throughout.

Regarding `COc1ccc2cc1Oc1ccc(cc1)C[C@H]1c3c(cc4c(c3Oc3cc5c(cc3OC)CCN(C)[C@@H]5C2)OCO4)CCN1C`, the Potency was 29.8 µM (active) in test [11], 18.8 µM (active) in test [4] and 29.8 µM (active) in test [5]. In addition, the Potency result in test [16], in [6], in test [7], in [8] and in test [18] was “inactive” throughout.

For `CCCCCCCCCCCCOC(=O)c1ccc(O)cc1`, the Potency in test [11] is 34.9 µM (active); in [3], 44 µM (active); in test [4] it was 49.3 µM (active); in [18] it was 55.4 µM (active). Besides, the Potency entry in [1], in [15], in [2], in [12], in test [19] and in test [14] was “inactive” in each case. For the same compound, the Potency entry in [6], in test [7], in [8] and in [10] was “inactive” in each case.
